These results are taken from PubChem BioAssay AID720504 (National Center for Advancing Translational Sciences (NCATS), 2013).

Screen size: about 360,000 compounds; about 10,000 (2.8%) were called active. Another 4% or so got no clear call; they are omitted. For the sample, actives were picked, then their nearest neighbours and some compounds at random. Unmarked numbers belong to inactive results. The call rests on the fitted dose curve; in most records, active means well fitted inhibition curve with a large enough effect; inconclusive means small, poorly fitted or top-dose-only effect; inactive means flat fitted curve, though single readings scatter.
On the % scale 0 is the no-effect control and ±100 the full control effect; potency means the concentration at half of the fitted maximal effect.

This assay deals with Serine/threonine-protein kinase PLK1 (Homo sapiens) (UniProt P53350). Put plainly: qHTS for Inhibitors of PLK1-PDB (polo-like kinase 1 - polo-box domain): Primary Screen. Further: nearly all actives have a fitted effect of over 65% in size. On max response, negative = inhibition: series mostly up to about 57 µM. Particulars: Plk1 PBD binding of FITC phosphopeptide, fluorescence polarization. Background: qHTS replaces the single test concentration by a dilution series.
Sequence of Serine/threonine-protein kinase PLK1 (Homo sapiens) (P53350 whole entry, looked up, the tested form may be a part): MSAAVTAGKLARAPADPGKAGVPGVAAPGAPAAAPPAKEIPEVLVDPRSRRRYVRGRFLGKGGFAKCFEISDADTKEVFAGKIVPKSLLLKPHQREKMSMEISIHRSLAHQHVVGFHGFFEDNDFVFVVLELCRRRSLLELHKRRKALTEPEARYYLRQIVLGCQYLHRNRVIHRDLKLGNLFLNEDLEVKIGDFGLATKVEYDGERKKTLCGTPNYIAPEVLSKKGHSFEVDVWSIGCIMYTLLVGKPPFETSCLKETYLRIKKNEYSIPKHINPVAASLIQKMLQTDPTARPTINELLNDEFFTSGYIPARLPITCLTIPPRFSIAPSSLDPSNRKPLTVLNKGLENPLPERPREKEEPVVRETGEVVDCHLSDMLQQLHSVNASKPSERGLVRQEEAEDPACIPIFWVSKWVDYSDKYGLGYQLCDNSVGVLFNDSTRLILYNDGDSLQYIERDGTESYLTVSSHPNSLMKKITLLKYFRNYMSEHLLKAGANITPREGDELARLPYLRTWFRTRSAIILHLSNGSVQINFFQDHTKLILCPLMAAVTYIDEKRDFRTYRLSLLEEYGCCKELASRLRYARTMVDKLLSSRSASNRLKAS
Take `COc1ccccc1N1CCN(c2ncnc3sc(C)c(-c4ccccc4)c23)CC1`: the max response, negative = inhibition was 8.83%.
The same measure, in the same setting: next, `CCOc1ccccc1NC(=O)CCS(=O)(=O)c1cccc2nsnc12`: 7.52%; `COc1cc(/C=C2\C(=N)N3N=C(CC(=O)N4CCOCC4)SC3=NC2=O)cc(OC)c1OC`: -14.2%; `CN(Cc1nc2ccccc2s1)C(=O)c1ccc(F)cc1`: -6.86%.
Still for that read-out and setting: next, `CCCC(=O)N1CCC1(C)C(=O)NCc1ccc(SC)cc1` (centres undefined): 4.65%; `CCOc1ccc(CCN2C(=O)C(=O)N([C@@H](CC(C)C)CN3CCC[C@H]3CN3C(=O)C(=O)NC[C@@H]3Cc3ccccc3)C[C@@H]2CC(C)C)cc1`: -0.137%; `Cc1ccc(-c2ccc(C3=CC(=O)CC(C)(C)C3=O)cc2)cc1`: -0.955%.
For the compound `CCc1ccccc1S(=O)(=O)Cc1ccc(C(=O)NCCc2ccccc2)o1`, the Potency was 26.7 µM (active).
For the compound `CCc1nc2c(OCc3ccc(Cl)cc3Cl)cccn2c1N(C)C(=O)C(C)C`, the max response, negative = inhibition is 3.78%.
For the compound `COc1c(C)cc(C(O)c2ncc(-c3cccc(C(F)(F)F)c3)[nH]2)cc1C` (centres undefined), the max response, negative = inhibition was -6.75%.
Still for that read-out and setting: next, `COC(=O)C1=C(N)Oc2cc(C)oc(=O)c2C1c1cccnc1` (centres undefined): -10.6%; `OC[C@@H]1CN(Cc2ccc3c(c2)OCO3)C[C@H](n2cnc3c(NCc4ccco4)ncnc32)O1`: -2.35%.
With `C[C@@H]1CN([C@@H](C)CO)C(=O)c2cc(NS(C)(=O)=O)ccc2O[C@@H](C)CCCCO[C@H]1CN(C)C(=O)Nc1ccc2c(c1)OCO2`, the max response, negative = inhibition was -18.5%.
`CCc1nc2c(OCCOc3ccccc3)cccn2c1N(C=O)Cc1ccc(OC)cc1`: the max response, negative = inhibition is -6.91%.
Still for that read-out and setting: next, `CCOc1ccc(-c2cc(C(=O)N/N=C/c3ccc(O)cc3)c3ccccc3n2)cc1`: 1.12%; `CCOc1ccc(C(=O)COC(=O)c2ccc(-n3cnnn3)cc2)cc1`: 2.47%; `COC(=O)C[C@H]1C=C[C@H](NC(=O)c2ccc(F)cc2)[C@@H](CO)O1`: -25.2%.
Still for that read-out and setting: then `COc1ccc(NC(=O)CN(C)C(=O)c2cc(C)oc2C)cc1`, with 1.78%.
The same measure, in the same setting: next, `Cc1snc(SCc2c(F)cccc2Cl)c1C#N`: -3.96%.
With `COc1ccc(CCNC(=O)COC(=O)c2cc(=O)c3ccccc3o2)cc1`, the max response, negative = inhibition was -2.93%.
In the case of `CC(=O)c1nn(-c2ccccc2)c(=Nc2ccccc2)cc1C`, the max response, negative = inhibition was -4.39%.
Take `N#Cc1ccc(-c2ccc3nccn3c2)cc1`: the max response, negative = inhibition was -5.23%.
For `CCOC(=O)N1CCN(C(=O)C2CC(c3ccc(F)cc3)=NO2)CC1` (centres undefined), the max response, negative = inhibition is -12.9%.
With `CCN1CCN(C2CCCCC2NS(=O)(=O)c2ccc(Cl)cc2)CC1` (centres undefined), the Potency was 26.7 µM (active).
On to `COc1cccc(NC(=O)c2nn(C34CC5CC(CC(C5)C3)C4)cc2[N+](=O)[O-])c1`, for which the max response, negative = inhibition was 1.45%.
Regarding `C[C@H]1CN(c2ccc(Br)cc2)C(=O)[C@@H]1CC(=O)Nc1ccc(Br)cc1`, the max response, negative = inhibition was 1%.
Consider `O=C(CSc1cccc[n+]1[O-])c1ccc(-c2ccccc2)cc1`, for which the Potency is 23.8 µM (active).
For the compound `CN(C(=O)COC(=O)c1cc(-c2ccco2)nc2ccccc12)C1CCS(=O)(=O)C1` (centres undefined), the Potency is 18.9 µM (active).
Regarding `CCc1ccccc1NC(=O)CN1CCN(C(=O)c2cc(C3CC3)nn2-c2ccccc2)CC1`, the max response, negative = inhibition is 7.48%.
The same measure, in the same setting: then `CCOc1cc(/C=C2\C(=N)N3N=C(C)SC3=NC2=O)ccc1OCCOc1ccccc1`, with -10.7%.
In the case of `COc1ccc2[nH]c(=S)cc(C)c2c1`, the Potency was 4.74 µM (active).
In the case of `C=Cc1ccc(C(=O)N2CCCC(CCC(=O)N3CCN(c4ccccn4)CC3)C2)cc1` (centres undefined), the Potency was 21.2 µM (active).
In the case of `COC(=O)C[C@H]1C[C@@H]2c3cc(NC(=O)Nc4ccccc4)ccc3O[C@@H]2[C@@H](CO)O1`, the max response, negative = inhibition is 0.628%.
Still for that read-out and setting: next, `Cc1ccc(S(=O)(=O)N[C@H]2CCC[C@@H]2O)cc1`: -13.6%; `O=C(c1ccccc1F)N1CCN(S(=O)(=O)c2ccc(Br)cc2)CC1`: -0.788%.
On to `COc1ccccc1-n1c(=S)[nH]c2c(sc(=S)n2-c2ccc(C)cc2C)c1=O`, for which the Potency was 6.7 µM (active).
On to `COCCCN1C(=O)C(CC(=O)NCc2cccs2)CC(C(=O)N2CCOCC2)=C1C` (centres undefined), for which the max response, negative = inhibition was -4.29%.
Turning to `CC1Cc2ccccc2N1C(=O)CSc1nnc(C2CC2)n1C` (centres undefined), the Potency is 21.2 µM (active).
Take `O=C(Cc1ccccc1Cl)N1CCN(c2ccccn2)CC1`: the max response, negative = inhibition is -14.6%.
On the same count and under the same terms, next, `CN(C)C(CNC(=O)c1cccc(S(=O)(=O)N2CCc3ccccc3C2)c1)c1ccccc1` (centres undefined): -5.08%.
As to `CC1(C(=O)NS(=O)(=O)c2cccc(F)c2)CCN1C(=O)Cc1cc(F)ccc1F` (centres undefined), the max response, negative = inhibition was 1.7%.
With `CN1C(=O)/C(=N/OC(=O)c2ccccc2Br)c2ccccc21`, the Potency was 23.8 µM (active).
As for `Nc1cc(N)nc(SCC(=O)Nc2cccc(S(=O)(=O)N3CCCCC3)c2)n1`, the max response, negative = inhibition is -3.4%.
For the compound `O=C(N/N=C/c1ccc(Cl)cc1)c1nc2ccc([N+](=O)[O-])cc2c(=O)[nH]1`, the Potency was 18.9 µM (active).
On to `O=C(COc1ccc(Cl)cc1[N+](=O)[O-])N1CCCCC1`, for which the max response, negative = inhibition was -4.72%.
With `O=C(O)c1ccc(NC(=O)c2cn(-c3ccccc3)nc2-c2ccc(Cl)cc2)cc1`, the Potency is 26.7 µM (active).
In the case of `COc1ccccc1CNc1nc(Nc2ccccc2Cl)c2sccc2n1`, the max response, negative = inhibition is 5.05%.
For `CC(C)CN1CCC1(C)C(=O)Nc1ccc(OC(F)F)cc1` (centres undefined), the max response, negative = inhibition is -0.833%.
`O=c1[nH][nH]c2c1[C@H](c1ccc(Cl)cc1)O[C@H](CCc1ccccc1)C2`: the max response, negative = inhibition is -16.9%.
Regarding `Cc1ccccc1-c1csc(C(O)c2cccc(Cl)c2)n1` (centres undefined), the max response, negative = inhibition is -10.6%.
Still for that read-out and setting: next, `COc1ccc(C(O)c2nc(-c3ccc(OC)nc3)cs2)cc1` (centres undefined): 6.19%.
For `Cc1cccc(-n2c(N)c(C(=O)N3CCN(C)CC3)sc2=S)c1`, the Potency is 1.89 µM (active).
`CCCCCCn1c(SCC(=O)c2ccccc2)nc2c1c(=O)[nH]c(=O)n2C`: the max response, negative = inhibition is -19.2%.
Turning to `CCCn1c(=S)[nH]c2ccc(C(F)(F)F)cc21`, the Potency was 10.6 µM (active).
As to `N#CCSc1ccccc1NC(=O)CN1C(=O)NC(CCc2ccccc2)C1=O` (centres undefined), the max response, negative = inhibition is 1.14%.
With `CCCCC(=O)N(C)c1c(CC)nc2c(OCc3ccc(Cl)cc3Cl)cccn12`, the max response, negative = inhibition is -5.31%.
As for `O=C(c1ccc(CSc2ccccc2)cc1)N1CCCCCC1`, the max response, negative = inhibition is -2.73%.
Take `Cc1cc(C(=O)CC#N)c(C)n1CC(F)(F)F`: the max response, negative = inhibition was -1.11%.
On the same count and under the same terms, then `CCOC(=O)C1(C)CCCN(C(=O)c2cccc(Cl)c2)C1` (centres undefined), with -9.97%.
Same read-out and setting: next, `CCOC(=O)C1=CCC2C(=O)N(Cc3ccccc3)C(=O)C12` (centres undefined): -2.51%; `CC1CCN(c2oc(-c3ccccc3F)nc2C#N)CC1`: 1.03%; `FC(F)(F)c1cccc(-c2nc3ccccc3n2C(c2ccccc2)c2nc3ccccc3[nH]2)c1` (centres undefined): -0.5%.
On the same count and under the same terms, next, `CCOC(=O)c1ccc(NC(=O)C2CC(=O)N(c3ccc4c(c3)OCCO4)C2)cc1` (centres undefined): -3.19%.
As for `CCCCCCN1CCN(C2CN(Cc3cn(Cc4ccc(F)cc4)nn3)S(=O)(=O)C2)CC1` (centres undefined), the max response, negative = inhibition was 3.67%.
The same measure, in the same setting: then `CCCC(NS(=O)(=O)c1ccc(OC)cc1)C(=O)O` (centres undefined), with -2.19%; and `CCNC(=O)c1cc2c(c(-c3cccc(-c4cncnc4)c3)n1)[C@H](CCO)N(C(C)=O)C2`, with -4.29%; and `Cc1nc2c(OCc3cccc(Cl)c3)cccn2c1N(C)CC1CC1`, with -10.4%.
With `O=C1C(Cl)=C(Oc2ccccc2)C(=O)c2ccccc21`, the Potency is 1.68 µM (active).
On to `O=C(NCCOc1ccccc1)N1[C@H]2CC[C@@H]1C=C(c1ccc(F)cc1OCc1ccccc1)C2`, for which the max response, negative = inhibition is -5.72%.
On the same count and under the same terms, then `COC(=O)c1ccc(N2CCOCC2)c(NC(=O)c2ccc3c(c2)OCCO3)c1`, with 0.435%; and `O=C1CC(N2CCN(c3ccc(F)cc3)CC2)C(=O)N1c1ccccc1` (centres undefined), with -2.61%; and `COc1cccc(OCC(=O)NCCS(=O)(=O)N2CCN(c3ccccc3)CC2)c1`, with -0.74%.
Still for that read-out and setting: then `C#CCN1C(=O)C(O)(CC(=O)c2cc(OC)ccc2OC)c2ccccc21` (centres undefined), with -9.34%.
In the case of `CCCS(=O)(=O)NC(=O)C1(C)CCCN(C(=O)c2cccs2)C1` (centres undefined), the max response, negative = inhibition is -11.7%.
As for `Cc1ccccc1CSc1nnc(-c2ccccc2)c(=O)[nH]1`, the max response, negative = inhibition is -22.2%.
Same read-out and setting: then `COc1ccc(C(=O)CSc2nccc(=O)[nH]2)cc1`, with -2.62%; and `COc1ccc(CCNC(=O)CS(=O)(=O)Cc2nc(-c3ccc(C)cc3)oc2C)cc1OC`, with -18.7%; and `Cc1ccc(N2CCN(C(=O)c3cccs3)CC2)c(C)c1`, with -4.91%.
Regarding `C[C@H](CO)N1C[C@H](C)[C@@H](CN(C)C(=O)Nc2ccc3c(c2)OCO3)Oc2c(cccc2N(C)C)C1=O`, the max response, negative = inhibition is -11.3%.
Regarding `Nc1cccc(-c2cncc(N3CCN(Cc4ccccn4)CC3)n2)c1`, the max response, negative = inhibition was -6.49%.
The same measure, in the same setting: then `CCCCOCCCNC(=O)C[C@@H]1C[C@@]2(C(=O)OCC)CCCC=C2N(CCC2=CCCCC2)C1=O`, with 4%.
On the same count and under the same terms, next, `CCCCC(O)C1=C[N+](=O)CC=C1` (centres undefined): -14.2%; `O=C(C[C@H]1CC[C@H]2[C@@H](COC[C@H](O)CN2C(=O)c2ccccn2)O1)N1CCN(c2ccccc2)CC1`: -2.29%.
As to `Cc1c(NC(=O)CSc2cccc3cccnc23)c(=O)n(-c2ccccc2)n1C`, the Potency is 16.8 µM (active).
In the case of `O=C(CSc1nnc(-c2ccccn2)n1-c1ccccc1)Nc1ccc2c(c1)OCO2`, the max response, negative = inhibition is -6.44%.
Take `Cc1ccc2c(c1)C(c1ccccc1)N(C(=O)c1ccc(S(=O)(=O)N3CCOCC3)cc1)CC(=O)N2` (centres undefined): the Potency was 23.8 µM (active).
`COC(=O)c1nc(NC(=O)c2ccc(Cl)cc2)n[nH]1`: the Potency was 26.7 µM (active).
In the case of `COc1cccc(C(O)c2ncc(-c3ccc4ccccc4c3)[nH]2)c1` (centres undefined), the max response, negative = inhibition was 5.51%.
The same measure, in the same setting: next, `CN(Cc1cn(Cc2ccc(C(F)(F)F)cc2)nn1)C1CN(Cc2cn(Cc3ccc(C(F)(F)F)cc3)nn2)S(=O)(=O)C1` (centres undefined): -2.76%.
